# Assay outcomes (PubChem BioAssay)
# C diff HTS – inhibitors of Clostridium difficile growth | Clostridium difficile clinical isolate growth, OD600, 24 h; active compounds read low | growth activity, negative = inhibition, % at 16 µg/mL (by protocol) | 0.25% of 86,000 active;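 active means mean growth activity at or below -80% and every replicate also at or below -80%; inconclusive means mean at or below -80% but some replicate above -80%; inactive means mean growth activity above -80%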;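 further: 0% = DMSO wells and -100% = levofloxacin 16 µg/mL wells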
# T cruzi growth-1 – T. cruzi proliferation inhibition; inhibition, % at 8.34 µM; 5.9% of 77,000 active; AID 624255; T. cruzi beta-gal in NIH3T3, GalScreen luminescence, 90 h;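 active means mean inhibition above about 93%, with at least 55% of replicates each passing it, limit read from the data, passing the limit was not always enough; inconclusive means only one of those two conditions holds; inactive means neither condition holds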
# Pf Dd2 inh – inhibitors of Plasmodium falciparum Dd2 growth. P. falciparum Dd2 growth, SYBR Green, 72 h; active compounds read low. activity change, % at 10 µM. 2.3% of 94,000 active. AID 1159554; in the data active means activity change below about -80%; inconclusive means no clear call, values can overlap the other calls
# T cruzi growth-2 – inhibitors of T. cruzi proliferation. shares compounds with T cruzi growth-1. T. cruzi beta-gal in NIH3T3, GalScreen luminescence, 90 h. inhibition, % at 8.35 µM. 72% of 5,600 active;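 active means mean replicate inhibition above about 95% and at least 55% of replicates individually reaching it, limit read from the data; inconclusive means only one of the two criteria is met; inactive means neither criterion is met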
# T cruzi growth-3 – blocks T. cruzi growth in NIH3T3 host cells; inhibition, % at 2.09 µM; 21% of 5,600 active; AID 651740; shares compounds with T cruzi growth-1; T. cruzi beta-gal in NIH3T3, GalScreen luminescence, 90 h;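 active means mean inhibition above about 95%, with at least 55% of replicates also reaching it, limit read from the data; inconclusive means meets just one of the two conditions; inactive means meets neither condition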;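 further: plate controls were neutral control median for no effect and positive control median for full effect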
# 3T3 cytotox – kills mouse NIH/3T3 fibroblasts | cytotoxicity (signal decrease), % at 8.35 µM | AID 651742 | 14% of 5,600 active | NIH/3T3 viability, CellTiter-Glo ATP luminescence, 90 h | shares compounds with T cruzi growth-1;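 active means mean signal decrease across replicates above about 35% based on untreated-well scatter, with enough replicates individually passing, limit read from the data; inconclusive means no rule stated though some were filed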;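 further: 0% = median of neutral control wells and 100% = median of positive control wells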
# NIH3T3 tox 2 – kills mouse NIH/3T3 fibroblasts; shares compounds with T cruzi growth-1; NIH/3T3 viability, CellTiter-Glo ATP luminescence, 90 h; inhibition, % at 24.9 µM; 56% of 5,600 active; AID 651744;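 active means mean loss of cell viability signal at or above a set limit, and enough replicates individually reaching it; inconclusive means meets only the mean limit or only the replicate share; inactive means meets neither condition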;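 further: 0% = median of neutral control wells and 100% = median of positive control wells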
# * hit, by the source's call; ? = inconclusive; / = not tested or not shown; ! = not active in a repeat. Shown are actives, neighbours in structure and some others; about 6.8% of the full set was active somewhere.
SMILES,C diff HTS,T cruzi growth-1,Pf Dd2 inh,T cruzi growth-2,T cruzi growth-3,3T3 cytotox,NIH3T3 tox 2
CN(C)C(=O)c1ccc(-c2ccc([C@H]3[C@@H](CO)N4CCCCN(C(=O)C5CCC5)C[C@@H]34)cc2)cc1,1,106*,26,102*,89,9,27
COc1ccc(NC(=O)Nc2ccc3c(c2)C(=O)N([C@@H](C)CO)C[C@H](C)[C@H](CN(C)Cc2ccc(Cl)c(Cl)c2)OCCCC[C@@H](C)O3)cc1,-2,125*,-39,101*,115*,11,-8
C[C@@H]1CN([C@@H](C)CO)C(=O)c2cc(-c3ccncc3)cnc2O[C@H]1CN(C)C(=O)Nc1ccc2c(c1)OCO2,4,-67,24,/,/,/,/
CO[C@@H]1CN(C)C(=O)c2ccc(NC(=O)C3CCC3)cc2OC[C@@H](C)N(Cc2ccccn2)C[C@H]1C,9,/,8,/,/,/,/
COc1ccc(CN(C)C[C@H]2Oc3ccc(NC(=O)Nc4ccc5c(c4)OCO5)cc3CC(=O)N([C@H](C)CO)C[C@H]2C)cc1,-2,99*,31,110*,20,1,8
C[C@@H]1CN([C@@H](C)CO)C(=O)c2cc(NC(=O)Nc3ccc(F)cc3)ccc2O[C@@H](C)CCCCO[C@H]1CN(C)S(=O)(=O)c1cccs1,1,56,-70,/,/,/,/
C[C@H]1CN([C@@H](C)CO)C(=O)c2cccc(N(C)C)c2O[C@@H]1CN(C)C(=O)Nc1ccc(C(F)(F)F)cc1,2,40,-15,/,/,/,/
C[C@H]1CN([C@@H](C)CO)S(=O)(=O)c2ccc(-c3cncnc3)cc2O[C@@H]1CN(C)Cc1ccccc1,1,106*,-11,?,100*,18,31*
CC(C)CC#Cc1ccc([C@H]2[C@H]3CN(C(=O)Nc4ccccc4)CCCCN3[C@H]2CO)cc1,30,101*,4,98*,91,27,83*
O=S(=O)(c1ccc(-c2ccccc2)cc1)N1C[C@@H]2N[C@H](C1)C2c1ccc(-c2cncnc2)cc1 (some centres undefined),5,/,2,/,/,/,/
C[C@@H]1CN([C@@H](C)CO)C(=O)c2cccc(NC(=O)Nc3ccc(F)cc3)c2O[C@H]1CN(C)S(=O)(=O)c1cn(C)cn1,/,-18,3,/,/,/,/
C[C@@H]1CN([C@H](C)CO)C(=O)Cc2cc(NC(=O)CCCN(C)C)ccc2O[C@H]1CN(C)Cc1ccc(Oc2ccccc2)cc1,0,25,-15,/,/,/,/
C[C@H]1CN([C@@H](C)CO)C(=O)c2c(c3ccccc3n2C)-c2ccccc2CO[C@@H]1CN(C)S(C)(=O)=O,/,15,8,/,/,/,/
CN1CCN(C(=O)C[C@H]2C[C@H]3c4cc(NC(=O)Nc5ccc(C(F)(F)F)cc5)ccc4O[C@H]3[C@H](CO)O2)CC1,0,-12,-58,/,/,/,/
CCCNC(=O)C[C@H]1C[C@H]2c3cc(NC(=O)CC4CC4)ccc3O[C@H]2[C@H](CO)O1,0,22,4,/,/,/,/
C[C@@H]1CCCCO[C@@H](CN(C)S(=O)(=O)c2ccc(Cl)cc2)[C@H](C)CN([C@H](C)CO)C(=O)c2cc(NC(=O)Nc3ccc4c(c3)OCO4)ccc2O1,3,106*,-72,106*,112*,9,-6
COCC(=O)N1[C@H](C#N)[C@@H](c2ccc(C#Cc3ccccc3F)cc2)[C@H]1CO,7,101*,-11,98*,34,-1,2
C[C@@H]1CN([C@@H](C)CO)C(=O)c2cc(NC(=O)Nc3ccc4c(c3)OCO4)ccc2O[C@@H](C)CCCCO[C@@H]1CN(C)C,-2,26,/,/,/,/,/
COc1ccccc1NC(=O)N1CCCCN2[C@H](CO)[C@H](c3ccc(C#Cc4ccccc4)cc3)[C@@H]2C1,-3,78,?,/,/,/,/
C[C@H](CO)N1C[C@H](C)[C@@H](CN(C)S(=O)(=O)c2cccs2)Oc2ccc(NC(=O)Cc3cn(C)c4ccccc34)cc2C1=O,/,3,7,/,/,/,/
C[C@@H](NC(=O)C[C@@H]1CC[C@H](NC(=O)C2CCOCC2)[C@@H](CO)O1)c1ccccc1,2,29,-7,/,/,/,/
CC(C)CC#Cc1cnc2c(c1)C(=O)N([C@H](C)CO)C[C@@H](C)[C@H](CN(C)C(=O)CN1CCOCC1)O2,8,-8,19,/,/,/,/
O=C(C[C@H]1CC[C@H]2[C@@H](COC[C@H](O)CN2C(=O)Nc2ccc(Cl)cc2)O1)NCCc1ccncc1,56,78,0,/,/,/,/
COc1ccc(S(=O)(=O)N(C)C[C@@H]2OCCCC[C@@H](C)Oc3ccc(NC(=O)Nc4ccc5c(c4)OCO5)cc3C(=O)N([C@@H](C)CO)C[C@H]2C)cc1,0,?,-82*,107*,71,-5,-4
C[C@H]1CCCCO[C@H](CN(C)C(=O)Nc2ccc3c(c2)OCO3)[C@@H](C)CN([C@@H](C)CO)C(=O)c2cc(NC(=O)Cc3ccccc3)ccc2O1,-1,?,?,90,60,-7,23
SMILES,C diff HTS,T cruzi growth-1,Pf Dd2 inh,T cruzi growth-2,T cruzi growth-3,3T3 cytotox,NIH3T3 tox 2
COc1ccccc1CN1C[C@H](C)[C@@H](OC)CN(C)C(=O)c2cc(NC(C)=O)ccc2OC[C@H]1C,/,-15,-23,/,/,/,/
COc1ccc(C#Cc2ccc3c(c2)[C@@H]2[C@@H](CCN2S(=O)(=O)c2ccccc2C)[C@@H](CO)N3)cc1,1,97*,-35,109*,91,7,55*
C[C@@H]1CN([C@@H](C)CO)C(=O)c2cc(NC(=O)Nc3ccc(F)cc3)ccc2O[C@@H]1CN(C)C(=O)Nc1ccc(C(F)(F)F)cc1,1,-120,-29,/,/,/,/
C[C@H]1CCCCO[C@H](CN(C)Cc2ccc3c(c2)OCO3)[C@@H](C)CN([C@@H](C)CO)C(=O)c2cc(NC(=O)Nc3ccc(C(F)(F)F)cc3)ccc2O1,-67,?,-29,87,106*,91*,103*
CC(C)C#Cc1ccc2c(c1)O[C@@H](CN(C)C(=O)C1CCCCC1)[C@@H](C)CN([C@H](C)CO)S2(=O)=O,9,80,-29,/,/,/,/
CCc1csc(N2[C@H](C#N)[C@H](c3ccc(C#Cc4ccc(F)cc4)cc3)[C@H]2CO)n1,18,94,-51,/,/,/,/
CCNC(=O)C[C@H]1CC[C@H]2[C@@H](COC[C@@H](O)CN2C(=O)C2CCOCC2)O1,7,8,/,/,/,/,/
CC(C)NC(=O)N1CCCCN2[C@H](CO)[C@@H](c3ccc(C#Cc4ccccc4F)cc3)[C@H]2C1,41,112*,7,100*,85,20,103*
Cc1ccc(S(=O)(=O)Nc2ccc3c(c2)C(=O)N([C@H](C)CO)C[C@@H](C)[C@@H](CN(C)S(=O)(=O)c2ccc(C)cc2)OCCCC[C@@H](C)O3)cc1,/,93,-79,/,/,/,/
COc1ccc(CN(C)C[C@@H]2Oc3ccc(NS(=O)(=O)c4ccc(Cl)cc4)cc3CC(=O)N([C@@H](C)CO)C[C@@H]2C)cc1,-18,17,-27,/,/,/,/
COc1ccccc1NC(=O)N1CCCCN2[C@H](C1)[C@H](c1ccc(-c3ccc(C)cc3)cc1)[C@@H]2CO,2,113*,-48,111*,73,16,28*
Cc1ccc(S(=O)(=O)N(C)C[C@H]2Oc3cc(Br)ccc3S(=O)(=O)N([C@@H](C)CO)C[C@H]2C)cc1,4,/,10,/,/,/,/
